Measured values from publication PMC4336329 (PLoS ONE, 2015).
In all, about 310,000 compounds went through this assay and about 14,000 (4.5%) showed an effect of 50% or more. The effect is printed as a negative number. This is one part of a sample in which strong results are shown more often than they occur.

biological target: human ether-à-go-go-related gene (hERG) potassium channel (human, UniProt Q12809); test: primary screen, population patch clamp on CHO cells stably expressing hERG; higher = less effect of the substance
Sequence (Q12809 whole entry, looked up): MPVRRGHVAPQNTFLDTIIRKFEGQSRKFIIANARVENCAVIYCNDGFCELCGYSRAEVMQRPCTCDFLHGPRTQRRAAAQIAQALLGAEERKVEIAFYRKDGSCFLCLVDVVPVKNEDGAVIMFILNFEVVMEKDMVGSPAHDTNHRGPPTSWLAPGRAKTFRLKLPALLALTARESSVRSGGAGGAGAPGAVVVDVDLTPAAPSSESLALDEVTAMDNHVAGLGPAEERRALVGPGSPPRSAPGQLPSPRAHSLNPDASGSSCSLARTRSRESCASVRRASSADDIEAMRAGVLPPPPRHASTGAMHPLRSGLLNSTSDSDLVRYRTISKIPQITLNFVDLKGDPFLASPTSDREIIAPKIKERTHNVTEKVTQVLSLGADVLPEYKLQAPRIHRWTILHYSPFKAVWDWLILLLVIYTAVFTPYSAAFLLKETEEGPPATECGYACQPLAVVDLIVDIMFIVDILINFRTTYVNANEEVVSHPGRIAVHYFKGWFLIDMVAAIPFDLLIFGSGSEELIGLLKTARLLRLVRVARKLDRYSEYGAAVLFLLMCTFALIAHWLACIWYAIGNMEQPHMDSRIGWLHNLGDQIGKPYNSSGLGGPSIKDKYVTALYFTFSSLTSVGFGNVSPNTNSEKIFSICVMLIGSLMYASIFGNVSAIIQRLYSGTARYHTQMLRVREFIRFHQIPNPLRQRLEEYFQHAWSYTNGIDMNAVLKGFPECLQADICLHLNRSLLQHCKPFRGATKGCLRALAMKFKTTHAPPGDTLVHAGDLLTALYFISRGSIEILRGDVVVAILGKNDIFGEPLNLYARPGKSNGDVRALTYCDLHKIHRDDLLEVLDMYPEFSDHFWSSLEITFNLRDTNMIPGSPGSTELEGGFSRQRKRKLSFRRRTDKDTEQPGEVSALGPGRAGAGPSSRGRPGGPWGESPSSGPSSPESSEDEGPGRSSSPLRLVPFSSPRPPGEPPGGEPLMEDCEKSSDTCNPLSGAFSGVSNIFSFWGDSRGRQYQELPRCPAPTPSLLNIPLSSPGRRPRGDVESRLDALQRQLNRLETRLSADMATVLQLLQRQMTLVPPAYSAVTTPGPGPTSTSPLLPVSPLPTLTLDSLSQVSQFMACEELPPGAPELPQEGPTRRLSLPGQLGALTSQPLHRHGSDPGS
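Note: peak tail current of the secondary pulse compared with the same well before compound.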

SMILES	hERG current change (%, negative = inhibition) at 10uM
COc1ccc(N2CCN(S(=O)(=O)c3ccc4c(c3)NC(=O)CC(=O)N4)CC2)cc1	13.2%
Cc1ccc(S(=O)(=O)c2cn(Cc3ccc(F)cc3)c3cc4c(cc3c2=O)OCO4)cc1	-55%
Cl.OC(COc1ccc(Cl)cc1)CN1CCC(Cc2ccccc2)CC1 (stereo not shown)	-81.4%
O=C1c2ccccc2-c2c1cccc2C(=O)N1CCCCC1	-22.3%
CCc1ccc(NC(=O)c2cccc(NC3=NC4CS(=O)(=O)CC4S3)c2)cc1 (stereo not shown)	18%
O=[N+]([O-])c1ccc(NNS(=O)(=O)c2cc(Cl)ccc2Cl)nc1	-68.8%
CCN(CC)S(=O)(=O)c1ccc(N2CCOCC2)c(NC(=O)Cc2ccccc2)c1	-36.2%
NS(=O)(=O)c1cccc(NC(=O)CSc2nnc(C3CC3)n2C2CC2)c1	8.95%
COc1ccc(OCCSc2nc3nc(C)cc(C)n3n2)cc1	-13.1%
CC1CCN(CCCNC(=O)CCCNC(=O)Cn2cnc3sc4c(c3c2=O)CCCC4)CC1	12.3%
Cc1ccc2oc(=O)c3cc(C(=O)NCCCN4CCN(C)CC4)sc3c2c1	-5.62%
O=C(NC1CCCC1)C(c1cccnc1)N(C(=O)c1csnn1)C1CC1 (stereo not shown)	4.97%
COCCNCCCOc1ccc(Cl)cc1Br.O=C(O)C(=O)O	-42%
CCOC(=O)C1CCCN(C(=O)/C=C/c2ccc(OC)cc2)C1 (stereo not shown)	-23.6%
O=C(CSc1cccc2cccnc12)N/N=C/c1cccc(O)c1	2.95%
O=C(N/C(=C\c1ccc([N+](=O)[O-])cc1)C(=O)N1CCOCC1)c1cccc(Br)c1	-74.2%
O=C(N/N=C/c1cn[nH]c1-c1ccc(Cl)cc1)c1ccc([N+](=O)[O-])cc1	-51.5%
Cc1nc2sc3c(c2c(=O)[nH]1)CCC3	12.1%
COc1ccc(CC(=O)NNC(=O)COc2ccc(Cl)cc2C)cc1S(=O)(=O)N1CCOCC1	-36.1%
CC(C)(C)c1ccc(/C=N/Nc2nncn2N)cc1	-21.5%
O=C(CN(Cc1ccccc1Cl)C(=O)c1csnn1)NCc1ccccc1	-24%
COc1ccc(/C=N\NC(=O)c2ccc(F)cc2)cc1COc1ccccc1C(N)=O	-44.3%

SMILES	hERG current change (%, negative = inhibition) at 10uM
CC(=O)c1ccc(OCCCCOc2ccc(C(C)=O)cc2)cc1	21.4%
CCC1=Nc2cc(C(=O)NCc3ccco3)ccc2Sc2ccc(C)cc21	-0.612%
O=C1[C@H]2[C@@H](c3ccc(Cl)cc3)N3C(=O)N(c4cccc(Cl)c4)C(=O)[C@@]3(Cc3ccccc3)[C@H]2C(=O)N1C1CCCCC1	-2.02%
O=C(NC1CC(=O)N(c2ccc(Cl)cc2)C1)N1CCN(C(=O)c2ccco2)CC1 (stereo not shown)	-91.6%
Cc1cc(Nc2cccc(O)c2)c2ccccc2n1.Cl	-64.2%
Cc1ccc(N2C(=O)CC(N3CCN(C4CCc5ccccc5C4)CC3)C2=O)cc1 (stereo not shown)	-75.1%
Cl.O=C(NCCCN1CCOCC1)c1ccc(Cl)c(S(=O)(=O)N2CCCCCC2)c1	-50.6%
c1ccc2c(c1)nc(NCc1ccc3c(c1)OCO3)n2CCN1CCOCC1	-66.8%
N=C1C(c2ccccc2)=C(O)CN1Cc1ccco1	6.39%
O=C(CN(Cc1ccco1)C(=O)c1ccc(N2CCCC2=O)cc1)Nc1ccccc1C(F)(F)F	-46.3%
Cc1ccc(NC(=O)CSc2nc3ccccc3c(=O)n2Cc2cccs2)cc1	7.4%
CCC(C)NC(=O)CN(c1ccc(Cl)c(Cl)c1)S(C)(=O)=O (stereo not shown)	3.62%
CC1=C(C(=O)OCC2CCCO2)C(c2ccc(Cl)c(Cl)c2)NC(=O)N1 (stereo not shown)	11.4%
O=C(CN1CCN(c2ccccc2)CC1)Nc1nccs1	5.11%
COC(=O)c1cc(NC2c3ccccc3C(=O)N2c2ccc(Cl)cn2)cc(C(=O)OC)c1 (stereo not shown)	19.5%
Cc1ccccc1N1CCN(C2CCCN(C(=O)c3ocnc3C)C2)CC1 (stereo not shown)	-16.9%
O=C(C1=C[C@@H](c2coc3ccccc3c2=O)C[C@@H](OCc2ccc(CO)cc2)O1)N1CCOCC1	-24.7%
Cc1sc2ncnc(N[C@@H](Cc3ccccc3)C(=O)O)c2c1C	14%
O=C(NCc1ccccc1)C12CN(Cc3ccccc3)CC1C(c1cccc([N+](=O)[O-])c1)=NO2 (stereo not shown)	-14.6%
O=C(CN(Cc1ccccc1F)C(=O)c1ccco1)NCc1ccc(F)cc1	-50.7%
Cc1ccc(OCCOc2cccc(Br)c2)c([N+](=O)[O-])n1	0.558%
CCOc1ccc(C(=O)N2CCN(Cc3ccccc3)CC2)cc1	-69.3%

SMILES	hERG current change (%, negative = inhibition) at 10uM
Cc1c(CC(=O)N2CCN(C(=O)C3COc4ccccc4O3)CC2)c(=O)oc2cc(O)ccc12 (stereo not shown)	-44.7%
COc1ccc(-c2cc3nc(C)cc(N)n3n2)cc1	3.53%
COc1cc(/C=N/NC(=O)c2nnn(-c3nonc3N)c2C(C)C)ccc1OCc1ccc(F)cc1	31.1%
CCN(CC)CCCN(Cc1cc2cc3c(cc2[nH]c1=O)OCO3)C(=S)Nc1ccccc1	-45.9%
COc1cc(C(=O)NCc2ncccc2C)ccc1OC1CCN(C(C)=O)CC1	6.34%
COc1ccc(NC(=O)/C(=C/c2cccs2)NC(=O)c2ccco2)cc1	-21.1%
O=C(O)c1ccc(/C=N/N2CCN(c3ccccc3)CC2)cc1	7.59%
Cc1ccc(NC(=O)Nc2nnc(Cc3ccc(F)cc3)s2)cc1	14%
Cc1cc(CN(C)C(=O)c2ccc3nc(Cc4ccccc4F)oc3c2)on1	-5.71%
CN(C)c1cc(N)c2c(n1)CCC2.O=C(O)c1cncc(O)c1	-10.8%
Cc1cc(C)cc(OCC(=O)Nc2cc(C)on2)c1	15.9%
Cc1ccc(CN2CCN(Cc3cc(=O)c4ccccc4[nH]3)CC2CCO)o1 (stereo not shown)	-30.8%
CCOc1cc(/C=C2\SC(=N)N(c3nonc3N)C2=O)ccc1OCC(N)=O	7.01%
O=C(c1ccco1)N1CCN(c2ncnc3c2[nH]c2ccc(Cl)cc23)CC1	-65.2%
CN(C)C(CNc1ncnc2sc3c(c12)CCCCC3)c1ccco1 (stereo not shown)	-35.4%
Cc1cc(OCC(=O)N2CCC(C(=O)O)(c3ccccc3)CC2)c2c(C)cc(=O)oc2c1	11.6%
Nc1ccc2nc3c(=O)n(C4CCCCC4)c(=O)[nH]c3nc2c1	-0.914%
Cc1cc2c(cc1S(=O)(=O)N(C)C1CCCCC1)OCC(=O)N2	7.2%
O=C(c1cccs1)N1CCCC(c2nc(-c3ccc(F)cc3)no2)C1 (stereo not shown)	-51.7%
O=C(c1cccn2c(=O)c3cc(Br)ccc3nc12)N1CCN(c2ccccn2)CC1	-33.6%
Cc1ccc(S(=O)(=O)N2CCC(C(=O)NN3CCCCC3)CC2)cc1	4.16%
Cc1cc(C(=O)NNC(=O)c2sccc2C)c(C)o1	7.27%

SMILES	hERG current change (%, negative = inhibition) at 10uM
O=C1NC(=O)C(=Cc2ccc3c(c2)OCO3)C(=O)N1	15.3%
O=C(NCc1cccc(C(F)(F)F)c1)C1CC2Cn3c(nc4ccccc43)C2N1Cc1ccccc1 (stereo not shown)	-57.8%
Cc1sc2nc(C(C)C)nc(SCC(=O)N3CCOCC3)c2c1C	-0.958%
COc1ccc(S(=O)(=O)N2CCCCCC2)cc1C(=O)N(C)Cc1ccccc1F	-53.2%
O=C(NCc1ccco1)C1CCN(C(=O)c2cc3sccc3n2Cc2ccc(F)cc2)CC1	-68.5%
CCCc1cc(-n2ccnc2)n2c(nc3ccccc32)c1C#N	-29.7%
CCOc1cc2c(cc1OCC)C(c1ccccc1)N(c1ccccc1)C(=O)C2 (stereo not shown)	-6.2%
C#CCOCCOCCOCCNc1nc(N2CCN(C(=O)[C@H](CCCCN)n3cc([C@@H](N)CC(C)C)nn3)CC2)nc(N2CCN(C(=O)[C@H](CCCCN)n3cc([C@@H](N)CC(C)C)nn3)CC2)n1.Cl	4.98%
CCOC(=O)N1CCN(C(=O)COc2cccc3c2CCN(CC)C3=O)CC1	6.35%
CCCCNC(=O)c1ccc(N2CCC3(CC2)OCCO3)c([N+](=O)[O-])c1	-22.2%
CC(C)CCNC(=O)[C@H](Cc1ccccc1)N1Cc2ccccc2C1=O	-11.6%
CC1(C)CC(=O)c2c(nc3ccccc3c2N)C1	-28.8%
COc1ccc(N2C(=O)CSC2c2cccs2)cc1 (stereo not shown)	-3.37%
COc1ccc(C2C=C(c3cccs3)Nc3nc(CCCO)nn32)cc1 (stereo not shown)	-57.9%
Cc1sc2ncnc(NCCCn3ccnc3)c2c1C	-46.1%
O=C(N/C(=C/c1cccnc1)C(=O)N1CCOCC1)c1ccco1	6.59%
CCOC(=O)c1cc(CC)sc1/N=C/C1C(=O)CCCC1=O	10.9%
CCOc1ccccc1NC(=O)NCc1ccccc1	0.101%
CCCOc1ccc(CCc2n[nH]c(=S)n2Cc2ccccc2)cc1	-7.26%
Cl.O=C(CCN1CCC(c2ccccc2)C1)c1ccc2c(c1)OCCO2 (stereo not shown)	-56%
O=C(O)c1ccc2c(c1)C(=O)N(c1cccc(S(=O)(=O)Nc3cccc(C(F)(F)F)c3)c1)C2=O	21.1%
COc1ccc(C(C(=O)NC2CCCCC2)N(C(=O)c2ccco2)c2ccc(-n3cnnn3)c(C)c2)cc1 (stereo not shown)	8.93%
